Hits are enriched below; roughly 8% of the tested compounds scored in any of these assays.
Lassa entry inh: blocks Lassa virus binding to or entry into cells; Potency, µM (titrated, usually from 37.9 µM), inactives show at the top dose activity change, negative = inhibition, actives largely listed as inhibitors; AID 540256; Lassa virus pseudotype entry inhibition, cell reporter; 300,000 tested, 1.2% active; calls by dose curve; tested in HEK293 cells; further: potency means the concentration at half of the fitted maximal effect; on the % scale 0 is the no-effect control and ±100 the full control effect; nearly all actives have a fitted effect of over 50% in size
Marburg entry inh: blocks Marburg virus binding to or entry into cells; Marburg virus pseudotyped entry inhibition, cell reporter; Potency, µM (titrated, usually from 37.8 µM), without a hit: at the top dose activity change, negative = inhibition, usual class: inhibitors; 300,000 tested, 1.8% active; AID 540276; calls by dose curve; tested in HEK293 cells; further: potency means the concentration at half of the fitted maximal effect; on the % scale 0 is the no-effect control and ±100 the full control effect
FMDV inh: blocks foot and mouth disease virus. 410,000 tested, 1.2% active. FMDV antiviral cell-based qHTS. Potency, µM (doses to about 57.9 µM), for the others: top-dose activity change, negative = inhibition, hits mostly inhibitors; calls by dose curve; tested in HEK293T cells; further: read-out not given here; potency means the concentration at half of the fitted maximal effect; on the % scale 0 is the no-effect control and ±100 the full control effect; nearly all actives have a fitted effect of over 45% in size
SARS PLpro yeast: inhibitors of SARS-CoV papain-like protease in yeast. S. cerevisiae expressing SARS-CoV PLpro, growth rescue. Potency, µM (doses to about 32.9 µM), inactives show at the top dose activity, positive = growth rescue, usual class: activators. 330,000 tested, 0.19% active; calls by dose curve; further: potency means the concentration at half of the fitted maximal effect; 0% is about no effect; nearly all actives have a fitted effect of over 55% in size
HCMV antiviral: human cytomegalovirus inhibition | 410,000 tested, 4.5% active | HFF cells, HCMV-luciferase reporter, 72 h; active compounds read low | activity change, negative = inhibition, % at 57.5 µM; in the data active means activity change below about -60%; inconclusive means no clear call, values can overlap the other calls; inactive means above about -39%; further: on the % scale 0 is the no-effect control and ±100 the full control effect
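HFF cells seeded 16 h at 37C, treated with compounds, infected with luciferase-reporter HCMV at MOI 1 PFU/cell; luciferase read at 72 h post infection, normalized to buffer-only and Salinomycin controls.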
HCV inh: inhibitors of hepatitis C virus infection; 340,000 tested, 3.4% active; AID 651820; Potency, µM (top dose mostly 41.8 µM), for inactives: at the top dose activity change, negative = inhibition, actives largely listed as inhibitors; Huh7.5.1 HCVcc-Cre infection, luciferase reporter, 44 h; active means well fitted inhibition curve with a large enough effect; inconclusive means small, poorly fitted or top-dose-only effect, or another doubt; inactive means no such curve, though single readings can be large or run the other way; further: potency means the concentration at half of the fitted maximal effect; on the % scale 0 is the no-effect control and ±100 the full control effect
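Infectious HCVcc-Cre (~0.5 moi) was added to cells just after compound, with cells seeded 4 h earlier at 1,000 per well. Luciferase activity after 44 h culture reported infection; substrate was incubated 15 min at room temperature before reading.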
An asterisk follows results filed as active; ? = inconclusive; / = not tested or not shown; + = active, no number; ! = not active in a repeat; [ ] = another dose, or the depositor's remark.

SMILES	Lassa entry inh	Marburg entry inh	FMDV inh	SARS PLpro yeast	HCMV antiviral	HCV inh
CCOc1ccc(NS(=O)(=O)c2cccc(C(=O)NCC3(N(C)C)CCCCC3)c2)cc1	?	11µM*	2%	4%	-31	?
COc1ccc(NS(=O)(=O)c2cccc(C(=O)N3CCN(S(=O)(=O)c4ccccc4)CC3)c2)cc1	/	/	?	/	17	10µM*
Cc1ccc(OCC(=O)Nc2ccc3nc(SCC(=O)N(C)c4ccccc4)sc3c2)cc1	4%[46.1 µM]	?	?	/	-28	/
CCN(CC)C(C)C(=O)Nc1c2c(cc3c1CCC3)CCC2 (stereo not given)	-13%	15µM*	-18%	-20%	-21	-26%
CCCNc1nc(N2CCCC2)nc(N2CCCC2)n1	?	?	?	-3%	81	11µM*
COc1nc(C)ccc1-c1noc(-c2cccs2)n1	-29%	11µM*	13%	-2%	7	?
COc1cc(C=CC(=O)c2ccccc2)cc(OC)c1OC	/	/	16µM*	/	4	/
Cc1ccc(-n2c(=O)c3c4c(sc3n(CC(=O)Nc3ccccc3C)c2=O)CCCCC4)cc1C	5%[46.1 µM]	?	3%	/	7	/
Cc1cc(-c2ccc(C)c(S(=O)(=O)N(C)c3ccc(C)c(C)c3)c2)on1	-23%[46.1 µM]	/	40µM*	/	-39	/
CCC(CC)C(Nc1ccccc1C(C)=O)C(=O)NC1CCCCC1 (stereo not given)	/	/	/	/	-34	/
CCC1(C2CCN(C(=O)c3ccc4ccccc4c3)CC2)NC(=O)N(CCc2scnc2C)C1=O (stereo not given)	/	/	7%	/	/	/
COc1cc(/C=C/C(=O)N2CCC=CC2=O)cc(OC)c1OC	/	/	?	/	-97*	32µM*
CC(=O)OCc1cnc(C)c2oc(=O)c(C(=O)Nc3cccc(F)c3)cc12	0.79µM*	/	-6%	/	3	/
COc1ccc(N(CC(=O)Nc2c(C)n(C)n(-c3ccccc3)c2=O)S(=O)(=O)c2ccccc2)cc1OC	12%	?	28%	17%	-5	?
CC(=O)c1ccc(-c2nc3c4ccccc4ccn3c2C(C)=O)o1	1.3µM*	1µM*	7%	0%	-65*	-5%
Cc1ccc(NC(=O)CSc2nnc(-c3cc4occc4n3C)n2-c2ccccc2C)c(C)c1	-23%[46.1 µM]	/	5%	/	-16	/
O=C(O)c1ccc(N/N=C/c2cccc(C(F)(F)F)c2)cc1	/	/	39%	-3%	62	4%
CCOc1ccc2ncc(S(=O)(=O)c3ccccc3)c(N3CCC4(CC3)OCCO4)c2c1	-13%	-35%	/	-6%	?	1%
CCOc1cc(CNCCc2ccc(S(N)(=O)=O)cc2)ccc1OCc1ccccc1	?	6.5µM*	?	-1%	?	13µM*
Cc1ccccc1COc1ccc(/C(O)=C2\C(=O)C(=O)N(CCCn3ccnc3)[C@H]2c2ccco2)cc1	/	21%	/	/	/	/
Cc1ccc(N=N/C(=C\O)C(=O)c2ccc(Cl)cc2)cc1	?	?	?	-10%	-87*	10µM*
COCC(=O)N1CCC[C@@]2(CCN(C(c3ccccc3)c3ccccc3)C2)C1	/	/	-15%	/	/	/
Cc1ccc(Nc2nc3ccc(C)cc3nc2-n2nc(C)cc2C)c(C)c1	20%[46.1 µM]	9%[46.1 µM]	-8%	/	-2	/
Cc1ccc(NCC(=O)N/N=C/c2ccc(C(=O)O)cc2)cc1	/	/	4%	-3%	25	3%
COc1cc(NC(=O)[C@@H](NC(=O)c2ccco2)C(C)C)c(OC)cc1NC(=O)c1ccccc1	-7%	?	-6%	0%	-37	7.9µM*
SMILES	Lassa entry inh	Marburg entry inh	FMDV inh	SARS PLpro yeast	HCMV antiviral	HCV inh
O=C(O)CSc1nnc(NC(=O)c2ccc3c(c2)OCO3)s1	8.9µM*	?	?	-3%	-6	17%
O=C(CSc1nnc(NC2CCCCC2)s1)Nc1ccc2c(c1)C(=O)c1ccccc1C2=O	/	/	22%	1%	106	10µM*
COc1ccc2[nH]cc(/C=C/c3cc[n+](C)cc3)c2c1	/	/	-7%	1%	-92*	7.9µM*
Cn1c(CCN2CCCCC2)nc2cc(NS(=O)(=O)c3ccccc3)ccc21	-13%	-25%	0%	-1%	13	-6%
COc1ccc2ncc3c(-c4ccc(C)c(C)c4)nn(CC(=O)Nc4ccccc4)c3c2c1	-16%[46.1 µM]	/	9%	/	-92*	/
O=C(C1CCCCN1S(=O)(=O)c1ccccc1)N1CCN(C(c2ccccc2)c2ccccc2)CC1 (stereo not given)	-38%	?	-19%	-2%	32	13µM*
CC(C)N(C(=O)[C@H]1C[C@H](CC(=O)NCCCN(C)C)C(=O)N2CCc3c([nH]c4cc(CCC(=O)N(C)C)ccc34)[C@]12C)C(C)C	/	/	-5%	0%	-14	0.32µM*
CC(NC(=O)/C(C#N)=C/c1ccc([N+](=O)[O-])o1)c1ccccc1 (stereo not given)	?	?	28µM*	-18%	-101*	?
COC(=O)c1ccc(/C=C(\C#N)C(=O)NC(C)c2ccccc2)cc1 (stereo not given)	/	5%	?	-41%	-95*	11µM*
COc1ccc(OC)c(CN2CCN(Cc3ccc(OC)c(OC)c3OC)CC2)c1	/	/	-16%	/	24	/
CC(=O)N1c2ccc(S(=O)(=O)N3CCC(C(=O)NC4CCCCC4)CC3)cc2CC1C (stereo not given)	-2%[46.1 µM]	?	-14%	-3%	-36	20%
CCCCCCC1CC(CSC(=N)N)OC1=O (stereo not given)	-25%	0%	-7%	-2%	15	-27%
CCN1C(=NCc2ccc3c(c2)OCO3)NC(c2ccccc2)C(C(=O)OC)=C1C (stereo not given)	/	-18%[14.2 µM]	/	/	/	/
COc1cc(/C=N/Nc2nc(Nc3ccccc3)nc(N3CCCCC3)n2)ccc1OCC(=O)O	-1%[46.1 µM]	14%[46.1 µM]	21%	-1%	-36	20%
CCOC(=O)c1cc(-c2ccccc2)n(CC(=O)NC2CCC(C)CC2)c1C (stereo not given)	8%[46.1 µM]	/	2%	/	43	/
COc1ccc(C(=O)Nc2ccc3c(c2)N(C2CCCC2)C(=O)c2ccccc2S3)cc1OC	1.3µM*	/	0%	/	-70*	/
COc1cc(CNCCO)cc(Cl)c1OCc1ccc(Cl)cc1Cl	?	?	-5%	-3%	-5	?
COc1cc(Nc2nc(SCc3cccc(Cl)c3)nc3ccccc23)cc(OC)c1	2%[46.1 µM]	/	-25%	/	15	/
O=C(CCn1c2c(c3ccccc31)CCCC2)NNC(=O)c1ccc([N+](=O)[O-])cc1	-12%	-4%	-21%	-7%	-10	?
O=C(COc1ccccc1F)Nc1ccccc1C(=O)OCc1cc(=O)n2nc(C3CC3)sc2n1	23%[46.1 µM]	/	-20%	/	23	/
Clc1cnc(Oc2ccc(Oc3ncc(Cl)cc3Cl)cc2)c(Cl)c1	?	1µM*!	-10%	2%	-24	23%
N[C@@]1(C(=O)O)CN[C@@H](C(=O)O)C1	/	/	-9%	/	/	/
O=C(Nc1ccccc1)Nc1n[nH]c2nnc(-c3ccccc3)c(-c3ccccc3)c12	/	/	?	-7%	8	14µM*
Cc1cc(=O)oc2cc(O)cc(O)c12	/	/	-18%	/	3	-23%
COc1ccc(NC(=O)CN(C)C(=O)C(Sc2ccccc2)c2ccccc2)cc1 (stereo not given)	/	/	-28%	11%	-72*	?

Screening data deposited in PubChem BioAssay by National Center for Advancing Translational Sciences (NCATS).
